Screens (PubChem)
HCMV antiviral – human cytomegalovirus inhibition; HFF cells, HCMV-luciferase reporter, 72 h; stronger effect = lower value; activity change, negative = inhibition, % at 57.5 µM; hit rate 4.5% among 410,000; in the data active = activity change below about -60%; inconclusive = no clear call, values can overlap the other calls; inactive = above about -39%; also: % is scaled to controls: 0 for no effect and ±100 for the full control effect
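Two compound doses tested in HFFs infected with HCMV-luciferase, MOI 1 PFU/cell, 72 h at 37C. Lysate luminescence read with OneGlo; data normalized against buffer-only and 10uM Salinomycin inhibitor controls.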
Pf growth 96h – P. falciparum growth inhibition at 96 hour, primary screen for plastid delayed-death inhibitors; hit rate 6.9% among 320,000; P. falciparum luciferase reporter growth, 96 h; AID 504834; Potency, µM (titrated, usually from 28.7 µM), without a hit: top-dose activity change, negative = inhibition, most hits filed as inhibitors; also: potency is read from the fitted curve at half-maximal effect; % is scaled to controls: 0 for no effect and ±100 for the full control effect
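Infected RBCs, 2% Hct / 0.05% parasitemia final; luciferase-reporter P. falciparum; cpd 96 h, 37 C, 5% CO2; luciferase detection reagent; luminescence.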
HCV inh – inhibitors of hepatitis C virus infection; Huh7.5.1 HCVcc-Cre infection, luciferase reporter, 44 h; hit rate 3.4% among 340,000; Potency, µM (titrated, usually from 41.8 µM), for the others: at the highest dose activity change, negative = inhibition, hits mostly inhibitors; also: potency is read from the fitted curve at half-maximal effect; % is scaled to controls: 0 for no effect and ±100 for the full control effect
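HCVcc-Cre virus at an moi near 0.5 was added right after compound to cells cultured 4 h from seeding (1,000 cells/well). Luciferase activity was determined 44 h later, 15 min after substrate addition at RT.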
Pf growth 48h – P. falciparum growth inhibition at 48 hours (one generation); hit rate 5.9% among 310,000; Potency, µM (series often up to 28.7 µM), for the others: top-dose activity change, negative = inhibition, hits mostly inhibitors; AID 504832; P. falciparum luciferase growth in erythrocytes, 48 h; also: potency is read from the fitted curve at half-maximal effect; % is scaled to controls: 0 for no effect and ±100 for the full control effect
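Growth was read as firefly luciferase luminescence after a 48 h, 37 C, 5% CO2 exposure of compounds to reporter-bearing P. falciparum cultures (0.1% parasitemia, 2% hematocrit final) in Albumax-supplemented RPMI 1640.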
Sm TGR inh – S. mansoni TGR enzyme inhibition; purified TGR, DTNB reduction, TNB absorbance 405 nm; Potency, µM (titrated, usually from 114 µM), for the others: at the top dose activity change, negative = inhibition, usual class: inhibitors; hit rate 3% among 360,000; also: potency is read from the fitted curve at half-maximal effect; % is scaled to controls: 0 for no effect and ±100 for the full control effect; nearly all actives have a fitted effect of over 60% in size
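TGR 20 nM + NADPH 100 uM (dispensed conc.), cpd preinc 15 min RT; start with NADPH (500 uM addition) then DTNB (15 mM addition). Kinetic TNB absorbance, 405 nm filter. Four-parameter Hill fit across titration.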
SARS PLP yeast – SARS-CoV PLP inhibition in yeast; Potency, µM (top dose mostly 32.9 µM), for inactives: top-dose activity, positive = growth rescue, most hits filed as activators; AID 485353; hit rate 0.19% among 330,000; S. cerevisiae expressing SARS-CoV PLpro, growth rescue; calls by dose curve; also: potency is read from the fitted curve at half-maximal effect; 0% is about no effect; nearly all actives have a fitted effect of over 55% in size
Numbers without * were called inactive; u = inconclusive; x = not tested or not shown; [ ] = another dose, or the depositor's remark. Hits are enriched below; roughly 15% of the tested compounds scored in any of these assays. Unless noted, calls follow the shape of the dose curve; as a rule, active = well fitted curve in the direction sought with a large enough effect; inconclusive = small, poorly fitted or top-dose-only effect, or another doubt; inactive = no such curve, though single readings can be large; an effect the other way counts as inactive or inconclusive.

SMILES	HCMV antiviral	Pf growth 96h	HCV inh	Pf growth 48h	Sm TGR inh	SARS PLP yeast
CC(C)CCn1cnc2c(cnn2-c2ccc(F)cc2)c1=O	23	x	10µM*	112%	6%	4%
Cc1nc(N2CCN(c3ccccc3)CC2)c2c3c(sc2n1)CCC3	x	u	x	u	9%	-48%
Cc1nn(CCc2nn[nH]n2)c2nc(-c3ccc(C4CCCCC4)cc3)cc(C(F)(F)F)c12	u	u	u	5.2µM*	-21%	-1%
Cn1c(=O)c(=O)n(C)c2cc(N3CCOCC3)c(NS(=O)(=O)c3ccc(Br)cc3)cc21	-16	u	-6%	-6%	25µM*	4%
CC(=O)Nc1ccc(-c2cc(-c3ccc(NC(C)=O)cc3)nc(-c3ccc(NC(C)=O)cc3)n2)cc1	-3	u	23%	-23%	-3%	19%
O=C(NC(=S)Nc1ccc2cn[nH]c2c1)c1ccccc1	66	149%	u	359%	14µM*	-2%
COCCn1c(SCC(=O)Nc2ccc(C(N)=O)cc2)nc2c([nH]c3ccccc32)c1=O	63	1%	-2%	21%	-20%	-2%
CCCc1cc(=O)oc2cc(C)cc(OC(C)C(=O)NCCCn3ccnc3)c12 (centres undefined)	-29	2.6µM*	-6%	4.1µM*	5%	4%
Cc1oc(-c2ccc(C(=O)NCc3ccc(Cl)cc3)cc2)nc1CS(=O)(=O)c1ccccc1	-69*	x	x	x	u	x
C[C@]12CCC3[C@@H](CC[C@@H]4C[C@H](O)CC[C@]34C)[C@@H]1CCC2=O (some centres undefined)	-75*	4%	16%	-7%	1%	x
CCCCn1c(=O)[nH]c(=O)c2c(C(=O)OCC)cc(-c3cccs3)nc21	-25	-20%	10µM*	0%	2%	-4%
CCN(CC)S(=O)(=O)c1ccc(N2CCN(CCOc3ccc(OC)cc3)CC2)nc1	-77*	u	u	u	4%	-1%
CCC(OC(=O)CN1C(=O)C(=O)c2ccccc21)C(=O)Nc1ccccc1OC (centres undefined)	-63*	u	-7%	0%	2%	9%
CCN(CC)CCCN(C(=O)c1ccco1)c1nc(-c2ccc(Cl)cc2)cs1	35	u	11µM*	1.5µM*	2%	0%
CCN(Cc1ccccc1)S(=O)(=O)c1ccc(C(=O)N(CCCN(C)C)c2nc3cc4c(cc3s2)OCO4)cc1	-65*	u	u	u	-18%	-1%
N#Cc1cnc(SCC(=O)c2ccccc2)nc1N	u	x	8%	10µM*	-8%	0%
CCOc1cc(CNc2ccc3c(c2)OCCO3)cc(Br)c1OCC(N)=O	-33	u	-25%	u	0%	5%
O=C(Cc1ccc(Cl)cc1)NNC(=O)C1CC=CCC1C(=O)O (centres undefined)	9	-16%	x	0%	71%	5%
O=P(O)(O)CCP(=O)(c1ccccc1)c1ccccc1	18	1.7µM*	18%	-12%	8%	0%
O=C(NCSc1ccnc(SCNC(=O)c2ccccc2)n1)c1ccccc1	19	18%	9%	-20%	u	-7%
CN(Cc1nc(-c2cnccn2)no1)Cc1cccc2ccccc12	-26	4%	-8%	u	-2%[57.1 µM]	0%
CCCCCCSc1ccc([C@H]2N[C@@](CC(C)C)(C(=O)OC)[C@H]3C(=O)N(C)C(=O)[C@@H]23)cc1	41	u	-8%	u	1%	1%
O=C(O)CCCN1C(=O)/C(=C\c2ccccc2OCc2ccccc2)SC1=S	u	19%	11%	12%	3%	-5%
O=C(O)c1cccc(NC(=O)c2cccc(S(=O)(=O)N3CCc4ccccc43)c2)c1	-3	-17%	12%	-7%	-25%	0%
Cc1ccc(-c2ccc(C(=O)NCc3ccc(Cl)cc3)o2)c2ccccc12	-10	u	-5%[8.37 µM]	u	14µM*	-21%
COc1ccc(/C=C2/SC(=S)N(CCCC(=O)N3CCN(C)CC3)C2=O)cc1	-100*	13%	-28%	u	-9%	u
CN1CCN(S(=O)(=O)c2cccs2)CC1	1	-12%	0%	6%	2%	-1%
Cc1csc(NC(C)c2nc3cc(Cl)c(Cl)cc3n2CCCO)n1 (centres undefined)	8	x	-12%	x	x	x
